USP7 block – inhibitors of human USP7 deubiquitinase | AID 1645854 | Q93009 | purified USP7, Ub-rhodamine cleavage fluorescence | actives 0.3% (n = 47,000) | inhibition, % at 20 µM
Target sequence (Q93009 whole entry, looked up): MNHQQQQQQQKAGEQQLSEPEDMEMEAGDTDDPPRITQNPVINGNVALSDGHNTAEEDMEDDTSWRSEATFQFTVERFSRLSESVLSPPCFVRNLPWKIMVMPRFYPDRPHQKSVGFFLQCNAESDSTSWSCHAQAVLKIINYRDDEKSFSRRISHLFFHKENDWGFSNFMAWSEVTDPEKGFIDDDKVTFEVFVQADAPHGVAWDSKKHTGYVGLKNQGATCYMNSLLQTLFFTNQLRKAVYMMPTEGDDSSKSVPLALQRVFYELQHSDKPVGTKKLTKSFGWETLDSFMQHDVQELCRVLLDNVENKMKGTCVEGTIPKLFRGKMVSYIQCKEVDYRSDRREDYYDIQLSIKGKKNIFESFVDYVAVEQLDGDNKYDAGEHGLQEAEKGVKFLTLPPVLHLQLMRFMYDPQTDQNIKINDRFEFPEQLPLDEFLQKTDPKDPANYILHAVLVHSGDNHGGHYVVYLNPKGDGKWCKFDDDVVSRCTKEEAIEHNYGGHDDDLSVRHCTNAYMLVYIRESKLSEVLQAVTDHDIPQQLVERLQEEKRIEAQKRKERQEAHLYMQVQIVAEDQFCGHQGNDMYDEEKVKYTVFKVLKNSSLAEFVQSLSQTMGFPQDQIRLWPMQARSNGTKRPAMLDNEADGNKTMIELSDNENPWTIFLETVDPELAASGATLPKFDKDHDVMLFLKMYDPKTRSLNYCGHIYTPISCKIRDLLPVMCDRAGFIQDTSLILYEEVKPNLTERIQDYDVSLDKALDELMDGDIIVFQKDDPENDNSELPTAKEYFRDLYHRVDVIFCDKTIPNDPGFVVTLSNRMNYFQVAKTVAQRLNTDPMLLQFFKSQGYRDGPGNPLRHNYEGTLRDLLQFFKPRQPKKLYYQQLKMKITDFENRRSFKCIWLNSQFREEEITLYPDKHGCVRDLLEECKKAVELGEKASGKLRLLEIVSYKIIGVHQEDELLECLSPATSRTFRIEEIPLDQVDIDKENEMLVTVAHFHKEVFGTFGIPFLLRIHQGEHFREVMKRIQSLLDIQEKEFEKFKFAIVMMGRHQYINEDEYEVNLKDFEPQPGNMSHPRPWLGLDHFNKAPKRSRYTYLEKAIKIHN
UCHL1 block – inhibitors of human UCHL1 deubiquitinase; P09936; purified UCHL1, Ub-rhodamine cleavage fluorescence; inhibition, % at 20 µM; actives 0.2% (n = 47,000); AID 1645859
USP8 inh – inhibitors of human USP8 deubiquitinase | P40818 | purified USP8, Ub-rhodamine cleavage fluorescence, 30 min | inhibition, % at 20 µM | actives 4.2% (n = 47,000) | AID 1645853
USP17 inh – inhibitors of human USP17 deubiquitinase. purified USP17, Ub-rhodamine cleavage fluorescence, 3 h. inhibition, % at 50 µM. actives 6.5% (n = 47,000). AID 1645855
USP10 block – human USP10 deubiquitinase inhibition. Q14694. purified USP10, Ub-rhodamine fluorescence, 60 min. inhibition, % at 20 µM. actives 1.1% (n = 47,000). AID 1645856
USP30 inh – inhibitors of human USP30 deubiquitinase; inhibition, % at 25 µM; Q70CQ3; actives 5.3% (n = 47,000); purified USP30, Ub-rhodamine cleavage fluorescence; AID 1645860
Of the large screens only hits and unclear results are named; the others gave an inactive call. Sampled rows, rich in hits. Any-hit rate of the full collection: about 12%. No stated cut-off is given here; in the data, active means inhibition above about 30%; inactive means the rest.

O=C(Cc1ccccc1[N+](=O)[O-])Nc1ccc(N2CCOCC2)cc1	none
O=C(CN(Cc1ccccc1)S(=O)(=O)c1ccc(Cl)cc1)Nc1ccc(N2CCOCC2)cc1	USP8 inh 37
Cc1ccccc1CNC(=O)CCn1cnc2ccccc2c1=O	none
Cc1ccc(NC(=O)CSC2=NC3(CCCCC3)Nc3ccccc32)cc1	USP8 inh 38
CCCC[C@@H](C)/C=C(C)/C=C(\C)C(=O)NC1=C[C@](O)(/C=C/C=C/C=C/C(=O)NC2=C(O)CCC2=O)[C@@H]2O[C@@H]2C1=O	UCHL1 block 34, USP17 inh 73
COc1ccc(-n2nnc(C(=O)Nc3cccc(F)c3)c2C)cc1	USP17 inh 48
COc1ccc(S(=O)(=O)N(CC(=O)NCc2ccc3c(c2)OCO3)c2ccc(F)cc2)cc1OC	USP17 inh 34, USP30 inh 38
COc1ccccc1-c1nnc2sc(COc3cccc(C)c3)nn12	USP30 inh 42
O=C(COc1ccc(Cl)cc1)NCc1nnc(SCC(=O)NCc2ccc(F)cc2)o1	none
Cc1nc(-c2cccc(NC(=O)C3CC(=O)N(c4cccc(Cl)c4)C3)c2)no1 (centres undefined)	USP8 inh 31
O=C(Cn1c(=O)n(Cc2ccncc2)c(=O)c2ncccc21)Nc1cccc(F)c1	none
O=C(COC(=O)c1ccccc1O)Nc1ccc2[nH]c(=O)[nH]c2c1	USP30 inh 34.4
COc1ccc(C(=O)c2c[nH]cc2-c2ccc(C)cc2)cc1OC	USP17 inh 31
O=C(c1cc2occc2c(Nc2ccc(F)cc2)n1)N1CCN(c2ccccn2)CC1	USP17 inh 34
Cc1ccc(OCc2nc3ccccc3n2C(C)c2ccccc2)cc1 (centres undefined)	USP30 inh 34
COc1ccc(C(=O)C(C)OC(=O)c2cccc(S(=O)(=O)Nc3cc([N+](=O)[O-])ccc3OC)c2)c(OC)c1 (centres undefined)	USP10 block 37, USP30 inh 31
N#Cc1ccccc1NC(=O)c1ccc(Cl)c(S(=O)(=O)N2CCCCCC2)c1	none
O=C(O)C1CCCN1C(=O)Nc1ccc2c(c1)OCO2 (centres undefined)	none
NC(=O)c1nc(-c2ccc(OCc3ccccc3)cc2)nc2c1[nH]c(=O)n2-c1ccc2c(c1)OCO2	USP8 inh 49
CC(=O)c1cccc(NC(=O)Nc2ccc(CCc3nc4ccccc4n3C)cc2)c1	USP17 inh 33
O=C(COc1ccc(F)cc1)Oc1ccc(-n2cnnn2)cc1	USP30 inh 30
COC(=O)c1ccc(NC(=O)c2ccc(-n3nncc3C)cc2)cc1	none
COCC(=O)N1CCN2C[C@H]1C(=O)NC[C@H]1O[C@@H](CC(=O)N[C@H]3C[C@@H](C2=O)N(Cc2cccc(Cl)c2)C3)[C@H](O)[C@@H]1O	none
COc1ccc(C2CC(c3ccc(Cl)cc3)N(C(=O)C(C)(C)C)c3ncnn32)cc1 (centres undefined)	none
O=C(COc1ccc(Cl)cc1)NCc1nnc(SCC(=O)Nc2nc3ccccc3s2)o1	USP17 inh 32.8
COc1ccc(CNc2ncc(C(=O)N3CCN(c4ccc(F)cc4)CC3)c(C)n2)cc1	none
CCOc1ccc(CC(=O)Nc2ccc(-c3cn4cccnc4n3)cc2)cc1	USP8 inh 40, USP17 inh 68
O=C(/C=C/c1ccccc1)N1CCc2[nH]nc(-c3ccc(F)cc3)c2C1	none
Cc1cccc(CCN2C(=O)CCc3c(C)nc(C4CCCNC4)nc32)c1 (centres undefined)	USP7 block 33
COc1ccc(CN2C(=O)N(CC(=O)c3ccccc3)c3ccccc3S2(=O)=O)cc1	none
Cc1ccc(N2CCCS2(=O)=O)cc1NS(=O)(=O)c1ccc(F)cc1	none
CCOC(=O)c1cnc(Nc2ccccc2OC)c2ccccc12	none
Cc1cc(=O)oc2c1c(C)nn2-c1ccc([N+](=O)[O-])cc1	none
Cc1ccc(NC(=O)c2ccc(CNC(=O)c3ccccc3)o2)c(C)c1	none
CCN(CC)S(=O)(=O)c1ccc(N2CCOCC2)c(NC(=O)COc2ccccc2)c1	none
O=c1c(NCCc2ccc(Cl)cc2)nccn1-c1ccc2c(c1)OCCO2	none
CC1(c2ccco2)NC(=O)N(CC(=O)Nc2ccc(N3CCCCCC3)cc2)C1=O (centres undefined)	USP17 inh 44
COc1cc(CC(=O)Nc2cc(S(=O)(=O)N3CCCCC3)ccc2Cl)cc(OC)c1OC	none
N#Cc1ccc(-c2ccc(OCC(=O)Nc3ccc4c(c3)CCC4)cc2)cc1	USP8 inh 36, USP30 inh 44
COc1ccc(C(=O)Nc2cc(-c3ccccn3)no2)c(OC)c1	USP17 inh 33
COc1cccc(NC(=O)c2cc(-c3cccs3)on2)c1	USP17 inh 39, USP30 inh 34
CCCCCCCCCCCCCCCc1cc(O)cc(O)c1C(=O)O	USP17 inh 89, USP10 block 63, USP30 inh 56
CCC(C)N1CCN(Cc2cc(=O)[nH]c(-c3cccnc3)n2)CC1 (centres undefined)	none
Cc1ccccc1C(=O)N1C[C@@H]2CCN(c3cccnc3)C[C@@H]2C1	none
O=C(O)CCCCc1cc(O)cc(O)c1	none
Cc1ccc(C(=O)Nc2ccc(S(=O)(=O)N3CCCC3)cc2)cc1Br	USP30 inh 45
O=C(c1c2c(-c3cccnc3)ncnc2n2ccccc12)N1CCOCC1	none (no result: USP30 inh)
Cc1ccc(NC(=O)Cn2cnc(-c3noc(-c4cccnc4)n3)c2)cc1	none
Cn1c2ccc(F)cc2c2ncn(Cc3cccnc3)c(=O)c21	USP30 inh 31
Cc1cccc(Cn2cc(C(=O)O)c3ccccc3c2=O)c1	none
Cc1ccc(C(=O)N2c3ncnn3C(c3ccccc3)CC2c2ccccc2)cc1 (centres undefined)	USP30 inh 32
CN1CCC(N2CC[C@H](c3nnc(COc4ccc(F)cc4)o3)C2)CC1	none (no result: USP30 inh)
COc1ccc(NC(=O)c2cccc(-n3cnnn3)c2)c(OC)c1	none
COc1cccc(NCc2ccccc2OCC(=O)Nc2ccc(C(C)=O)cc2)c1	none
Cc1cc(=O)oc2cc(NC(=O)c3ccc(-n4cnnn4)cc3)ccc12	USP8 inh 36, USP17 inh 44
CCOC(=O)c1cccc(NC(=O)Nc2cccn3nc(C)nc23)c1	none
CCOC(=O)c1ccc(NC(=O)C[n+]2cc(-c3ccc(C)cc3)n3c2CCC3)cc1	USP30 inh 32
